Results taken from the supplement of paper PMC10981050.
Several values for one entry are separate records, joined by “and”; a condition that tells them apart may be missing. Equal values may be shown once. Where a name gives a salt, the structure may show the parent alone.

How the values were obtained:
Assay in all cases: cell viability relative to vehicle control; higher = less cytotoxic
Conditions in all cases: 10 µM
K562 = test system: K562
Summary of the method: (§1)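 Each screen used CRISPR-edited mutant and wild-type clones from four leukaemia lines. Compounds were acoustically dispensed at a single 10 µM dose, and CellTiter-Glo luminescence was read after 48 h with the supernatant first removed. Viability was analysed in Genedata Screener and given as percent of the on-plate vehicle control.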

MARIMO = test system: MARIMO
Summary of the method: as §1

MOLM14 = test system: MOLM14
Summary of the method: as §1

OCI-AML2 = test system: OCI-AML2
Summary of the method: as §1

SMILES	cell viability (K562; SRSF2 genotype: SRSF2 P95H/wt)	cell viability (K562; SRSF2 genotype: SRSF2 wt/wt) [%]	cell viability (MARIMO; SRSF2 genotype: SRSF2 P95H/wt) [%]	cell viability (MARIMO; SRSF2 genotype: SRSF2 wt/wt) [%]	cell viability (MOLM14; SRSF2 genotype: SRSF2 P95H/wt) [%]	cell viability (MOLM14; SRSF2 genotype: SRSF2 wt/wt) [%]	cell viability (OCI-AML2; SRSF2 genotype: P95H/wt) [%]	cell viability (OCI-AML2; SRSF2 genotype: wt/wt) [%]
COc1cc2c(cc1O)C[C@H]1c3cc(O)c(OC)cc3CC[N@@+]1(C)C2 [Phellodendrine]	104% and 97.8%	102	98.9	98.7	111	102	101	96.4
CC(C)(C)[N+]([O-])=Cc1ccc(S(=O)(=O)O)cc1S(=O)(=O)O [NXY-059 (Disufenton sodium)]	111% and 102%	109	109	110	104	108	102	104
C[C@@H]1C/C=C/C=C/C=C/C=C/[C@H](O[C@@H]2O[C@H](C)[C@@H](O)[C@H](N)[C@@H]2O)C[C@@H]2O[C@](O)(C[C@@H](O)C[C@H]3O[C@@H]3/C=C/C(=O)O1)C[C@H](O)[C@H]2C(=O)O [Natamycin]	102% and 105%	102	100	105	98.5	104	101	110
Oc1ccc2ccccc2c1N=Nc1ccc(N=Nc2ccccc2)cc1 [Solvent Red 23]	83.7% and 81.2%	82	82.6	90.8	76	85.3	75.3	78.7
CC12CCC(O)CC1=CCC1C2CCC2(C)C(C(O)CC(O)(C(F)(F)F)C(F)(F)F)CCC12 (stereo unspecified)	86.1% and 93.4%	98.3	97	90.3	76.7	91.8	71.3	76.3
C=C1C[C@@]23CC[C@H]4[C@@](C)(CCC[C@@]4(C)C(=O)O[C@@H]4O[C@H](CO)[C@@H](O)[C@H](O)[C@H]4O)[C@@H]2CC[C@]1(O[C@@H]1O[C@H](CO)[C@@H](O)[C@H](O)[C@H]1O)C3 [Rubusoside]	100% and 97.7%	101	110	104	104	103	104	114
O=C1CCc2ccc(OCCCCN3CCN(c4cccc(Cl)c4Cl)CC3)cc2N1 [Aripiprazole (Abilify)]	90.5% and 93%	93.2	86.8	80.1	86.5	98	47.1	75.5
CCOC(=O)N1CCC(CN(Cc2ccc(Cl)cc2)Cc2ccc([N+](=O)[O-])s2)C1 (stereo unspecified) [Stenabolic (SR9009)]	56% and 70.8%	63.4	33.5	25.5	45.6	41.9	39.1	41.4
COc1cc2c(c(OC)c1OC)-c1c(cc3c(c1OC)OCO3)C[C@H](C)[C@](C)(O)[C@H]2OC(=O)c1ccccc1 [Schisantherin A]	102% and 111%	97.5	89.3	102	100	102	106	102
CCC[C@@H]1C[C@@H](C(=O)N[C@@H]([C@H]2O[C@H](SC)[C@H](O)[C@@H](O)[C@H]2O)[C@H](C)Cl)N(C)C1 [Clindamycin]	96.3% and 99.1%	103	104	106	95.3	99.8	113	98.9
CC(C)c1nc(N(C)S(C)(=O)=O)nc(-c2ccc(F)cc2)c1/C=C/[C@@H](O)C[C@@H](O)CC(=O)O [Rosuvastatin Calcium]	103% and 107%	101	94.8	96.5	112	105	105	102
CCn1cc(C(=O)O)c(=O)c2cc(F)c(N3CCN(C)CC3)cc21 [Pefloxacin Mesylate Dihydrate]	83.5% and 78%	80.7	88	94.2	87.7	92.1	90.9	94.8
CC(C)n1cnc2c(NCCc3ccc(O)cc3)nc(-c3csc4ccccc34)nc21 [StemRegenin 1]	50.9% and 50.1%	56	84.6	92.4	64.5	89.6	86.8	83.5
CNC(=O)c1ccc(C)c(-n2c(C)cc(OCc3ccc(F)cc3F)c(Br)c2=O)c1	74% and 77.8%	82.4	65.6	58.4	69.8	78.8	72.8	72.2
Cc1cc(C)n(C)n1 [1,3,5-Trimethylpyrazole]	110% and 105%	115	113	109	97.9	110	104	104
N#CN=C(NCCCCCCOc1ccc(Cl)cc1)Nc1ccncc1	26.1% and 17.5%	25.9	16.8	26.9	6.24	1.39	6.42	6.39
N#CC[C@H](C1CCCC1)n1cc(-c2ncnc3[nH]ccc23)cn1 [S-Ruxolitinib]	108% and 98.5%	113	101	104	75.5	89.4	83.4	77.2
CCCCCCCCCCCCCCCCCCCCCC(=O)O [Behenic Acid]	101% and 91.8%	103	97.7	112	104	108	91.8	102
CCCNC(=O)C1OC1C(=O)NC(C(=O)N1CCCC1C(=O)OC)C(C)CC (stereo unspecified) [CA-074 methyl ester (CA-074 Me)]	76.9% and 62.3%	70.2	66	90.1	18.2	11.8	25.6	24.1

SMILES	cell viability (K562; SRSF2 genotype: SRSF2 P95H/wt)	cell viability (K562; SRSF2 genotype: SRSF2 wt/wt) [%]	cell viability (MARIMO; SRSF2 genotype: SRSF2 P95H/wt) [%]	cell viability (MARIMO; SRSF2 genotype: SRSF2 wt/wt) [%]	cell viability (MOLM14; SRSF2 genotype: SRSF2 P95H/wt) [%]	cell viability (MOLM14; SRSF2 genotype: SRSF2 wt/wt) [%]	cell viability (OCI-AML2; SRSF2 genotype: P95H/wt) [%]	cell viability (OCI-AML2; SRSF2 genotype: wt/wt) [%]
CC(C)C(C(=O)O)N1C(=O)C(=Cc2ccc(Br)cc2)SC1=S (stereo unspecified)	105%	102	98.4	105	100	100	102	109
CC12CCC(C1)C(C)(C)C2O (stereo unspecified) [Fenchyl Alcohol]	105% and 94.5%	91.5	89.9	100	96.4	96.6	91.5	89.1
Fc1ccc2c(/C=C/c3nn[nH]n3)c[nH]c2c1	100% and 102%	98.6	104	102	94.2	96.3	102	108
CCCCCCCCCCCC1=C(O)C(=O)C=C(O)C1=O [Embelin]	91.7% and 88.2%	85.5	90.3	98.8	90.9	91.9	89.3	94.6
Cc1cc(Cl)ccc1OCCCC(=O)NO [Droxinostat]	83.6% and 88.4%	85.2	76.4	89.8	84.8	87.1	79.3	80.7
O=C1Nc2ccc(CN3C(=O)CSC3=O)cc2/C1=C/c1cc(CN2CCOCC2)c[nH]1	98.7% and 100%	103	97.1	100	92	100	97.6	91
CCn1cc(-c2cccc(C(F)(F)F)c2)c2sc(C(=N)NC3CCS(=O)(=O)CC3)cc2c1=O	68.1% and 71.5%	69.9	55.8	45.3	27	32.3	22.6	42.1
CCCCC[C@](C)(O)/C=C/[C@@H]1[C@@H](C/C=C\CCCC(=O)O)[C@@H](O)C[C@H]1O [Carboprost]	110% and 101%	102	97.5	91.1	78.8	99.7	90.3	90.1
O=C(Oc1coc(CSc2ncccn2)cc1=O)c1ccc([N+](=O)[O-])cc1	88.1% and 95.5%	100	98.3	98.7	96.5	97.4	97.9	81.8
COc1nc(C)nc(Cl)c1NC1=NCCN1 [Moxonidine]	101% and 86.7%	84.3	87.2	95.5	89.9	94.8	97.5	89.6
COC(=O)c1ccc(O)c(OC)c1 [Methyl Vanillate]	101% and 96.9%	102	90.7	104	103	103	95.2	107
CN(C)CC(=O)Nc1ccc2[nH]c(=O)c3ccccc3c2c1	97.7% and 93.8%	94.9	100	94.6	89.1	96	91.6	98.4
CCOc1cc(CC(=O)N[C@@H](CC(C)C)c2ccccc2N2CCCCC2)ccc1C(=O)O [Repaglinide]	105% and 100%	97.6	103	101	102	101	108	116
Cc1ccc(O)c([C@H](CCN(C(C)C)C(C)C)c2ccccc2)c1 [Tolterodine tartrate (Detrol LA)]	80.3% and 94%	87.2	75.7	81.6	70	83.4	88.6	84
CN(NC(=O)CC(=O)NN(C)C(=S)c1ccccc1)C(=S)c1ccccc1 [Elesclomol (STA-4783)]	28.9% and 15.4%	51.2	11.8	21.5	0.35	0.25	2.86	12.4
Cc1ccc(C(C)C)cc1O [Carvacrol]	100% and 101%	98.7	95.5	99	99	100	92.8	100
COC(=O)C1=CO[C@@H](O[C@@H]2O[C@H](CO)[C@@H](O)[C@H](O)[C@H]2O)[C@H]2[C@@H]1C(=O)C[C@@H]2C [Verbenalin]	104% and 98.5%	104	99.9	100	110	103	98.4	100
CS(=O)(=O)N1CCc2c(-c3cnc(N)nc3)nc(N3CCOCC3)nc21	56.4% and 67%	66.8	53.6	42.5	34.2	35.9	17.8	25.3
